{"source": "PubChem BioAssay (Tox21)", "note": "Results filed as inconclusive are left out. Where a call stands in place of a potency, no number is given. Activity calls are given as the source filed them. Calls come from the whole dose curve; as a rule, active = well fitted activation curve with a large enough effect in the repeat runs; inconclusive = weak or mixed curves; inactive = flat fitted curve, though single readings scatter. Potency is the fitted concentration of half-maximal effect.", "data": [{"assay": "A CellTox Green Cytotoxicity Assay to monitor cytotoxicity in HepG2 cells - 16 hour (AID 1224876); note: nearly all actives have a fitted effect of over 45% in size", "details": "CellTox Green fluorescence; series mostly up to 76.8 µM", "method_in_brief": "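First, HepG2 cells (600/well) mixed with reagent were plated; second, after 5 h at 37 C they received compounds via pintool; third, fluorescence was measured at 0 h through 40 h at 8 h intervals.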", "values": [{"smiles": "CCCCCl", "Potency": "inactive"}, {"smiles": "CC(C)(C)NCC(O)c1cc(Cl)c(N)c(C(F)(F)F)c1", "note": "(stereo not drawn)", "Potency": "inactive"}, {"smiles": "O=C(Cc1ccccc1)OCCc1ccccc1", "Potency": "inactive"}, {"smiles": "N#CC(C#N)=C(C#N)C#N", "Potency": "inactive"}, {"smiles": "O=C(O)COc1cc(Cl)c(Cl)cc1Cl", "Potency": "inactive"}, {"smiles": "CCCC(C)(COC(N)=O)COC(=O)NC(C)C", "note": "(stereo not drawn)", "Potency": "inactive"}, {"smiles": "CN1CC[C@]23c4c5ccc(O)c4O[C@H]2[C@@H](O)C=C[C@H]3[C@H]1C5", "Potency": "inactive"}, {"smiles": "CCOP(=S)(S)OCC", "Potency": "inactive"}, {"smiles": "C=CCc1ccccc1O", "Potency": "inactive"}, {"smiles": "CC(C)(C)OOC(C)(C)CCC(C)(C)OOC(C)(C)C", "Potency": "inactive"}, {"smiles": "O=S(=O)(c1ccccc1)c1ccccc1", "Potency": "inactive"}, {"smiles": "Nc1c(Br)cc(Br)c2c1C(=O)c1ccccc1C2=O", "cytotoxicity increase": "-4.68% [at 15.8 µM] (inactive)"}, {"smiles": "COc1cc(CC(C)N)c(OC)cc1Br", "note": "(stereo not drawn)", "Potency": "inactive"}, {"smiles": "O=C(O)c1ccc(=O)[nH]c1", "Potency": "inactive"}, {"smiles": "CCNC(=O)NC(=O)/C(C#N)=N/OC", "Potency": "inactive"}, {"smiles": "C=CCOCC1CO1", "note": "(stereo not drawn)", "Potency": "inactive"}, {"smiles": "CCCSP(=S)(OCC)Oc1ccc(SC)cc1", "note": "(stereo not drawn)", "Potency": "inactive"}, {"smiles": "CCOP(=S)(OCC)Oc1ccc(S(C)=O)cc1", "note": "(stereo not drawn)", "Potency": "inactive"}, {"smiles": "C=C(C)C(=O)OCCCCOC(=O)C(=C)C", "Potency": "inactive"}, {"smiles": "C=C(Cl)Cl", "Potency": "inactive"}, {"smiles": "Clc1ccc(Cl)c(Cl)c1", "Potency": "inactive"}, {"smiles": "NNCCO", "Potency": "inactive"}, {"smiles": "O=C(N[C@H]1CN2CCC1CC2)c1ccc2c(c1)OCCO2", "Potency": "inactive"}, {"smiles": "ClCc1ccccc1Cl", "Potency": "inactive"}, {"smiles": "Nc1ccccc1C(=O)OCCc1ccccc1", "Potency": "21.9 µM (active)"}, {"smiles": "O=C=NC1CCCCC1", "Potency": "inactive"}, {"smiles": "c1ccc2c(c1)sc1ccccc12", "Potency": "inactive"}, {"smiles": "N#CC1(N=NC2(C#N)CCCCC2)CCCCC1", "Potency": "inactive"}]}]}
